Several values for one entry are separate records, joined by “and”; a condition that tells them apart may be missing. Equal entries are not always repeated. Where two headings read alike, the source gives them in different places.
Legend:
[1] = system: MKNK1; settings: concentration: 1 μM, replicates: in singlicate; n = 1
[2] = system: MKNK2; settings: n = 1
[3] = system: T1, MLCK; settings: n = 1
T1 construct: gene MYLK3

[4] = system: T2, MLK1; settings: concentration: 1 μM, replicates: in singlicate; n = 1
T2 construct: gene MAP3K9

[5] = system: MLK2; settings: concentration: 1 μM, replicates: in singlicate; n = 1
[6] = system: MLK3; settings: n = 1
[7] = system: MRCKA; settings: n = 1
[8] = system: T3, MRCKB; settings: n = 1
T3 construct: gene CDC42BPB

[9] = system: MST1R; settings: n = 1
[10] = system: T4, MST1; settings: n = 1
T4 construct: gene STK4

[11] = system: T5, MST2; settings: n = 1
T5 construct: gene STK3

[12] = system: T6, MST3; settings: concentration: 1 μM, replicates: in singlicate; n = 1
T6 construct: gene STK24

[13] = system: MST4; settings: n = 1
[14] = system: MTOR; settings: n = 1
[15] = system: MUSK; settings: n = 1
[16] = system: MYLK2; settings: n = 1
[17] = system: MYLK4; settings: n = 1
[18] = system: MYLK; settings: n = 1
[19] = system: MYO3A; settings: n = 1
[20] = system: MYO3B; settings: n = 1
[21] = concentration: 1 μM, replicates: in singlicate
[22] = concentration: 1 μM,replicates: in singlicate, 1 µM
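Note: KINOMEscan kinase panel screen.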

## COc1ccc(Nc2nccc(-c3cccc(NC(=O)c4cc5cc(F)ccc5[nH]4)c3)n2)cc1 [GSK1229782]
[1]
  %Inh: 26%
[2]; [21]
  %Inh: 0%
[3]; [21]
  %Inh: 9%
[4]
  %Inh: 5%
[5]
  %Inh: 20%
[6]; [21]
  %Inh: 34%
[7]; [21]
  %Inh: 27%
[8]; [21]
  %Inh: 2%
[9]; [21]
  %Inh: 31%
[10]; [21]
  %Inh: 16%
[11]; [21]
  %Inh: 24%
[12]
  %Inh: 15%
[13]; [21]
  %Inh: 0%
[14]; [21]
  %Inh: 21%
[15]; [21]
  %Inh: 6%
[16]; [21]
  %Inh: 19%
[17]; [21]
  %Inh: 11%
[18]; [21]
  %Inh: 31%
[19]; [21]
  %Inh: 60%
[20]; [21]
  %Inh: 0%

## Cc1cccc(-c2nc(Nc3ccc4[nH]ncc4c3)c3ccccc3n2)n1 [GW857175]
[1]
  %Inh: 0%
[2]; [21]
  %Inh: 0%
[3]; [21]
  %Inh: 0%
[4]
  %Inh: 2%
[5]
  %Inh: 22%
[6]; [21]
  %Inh: 7%
[7]; [21]
  %Inh: 0%
[8]; [21]
  %Inh: 72%
[9]; [21]
  %Inh: 0%
[10]; [21]
  %Inh: 0%
[11]; [21]
  %Inh: 0%
[12]
  %Inh: 10%
[13]; [21]
  %Inh: 27%
[14]; [21]
  %Inh: 0%
[15]; [21]
  %Inh: 0%
[16]; [21]
  %Inh: 7%
[17]; [21]
  %Inh: 32%
[18]; [21]
  %Inh: 32%
[19]; [21]
  %Inh: 0%
[20]; [21]
  %Inh: 0%

## Fc1cccc(COc2nnc(-c3ccc4c(c3)CCO4)o2)c1
[1]
  %Inh: 0%
[2]; [21]
  %Inh: 0%
[3]; [21]
  %Inh: 7%
[4]
  %Inh: 0%
[5]
  %Inh: 19%
[6]; [21]
  %Inh: 0%
[7]; [21]
  %Inh: 0%
[8]; [21]
  %Inh: 1%
[9]; [21]
  %Inh: 10%
[10]; [21]
  %Inh: 0%
[11]; [21]
  %Inh: 0%
[12]
  %Inh: 25%
[13]; [21]
  %Inh: 0%
[14]; [21]
  %Inh: 3%
[15]; [21]
  %Inh: 3%
[16]; [21]
  %Inh: 0%
[17]; [21]
  %Inh: 4%
[18]; [21]
  %Inh: 0%
[19]; [21]
  %Inh: 0%
[20]; [21]
  %Inh: 5%

## COc1cc2nccc(Nc3ccc(NC(=O)c4ccc(C)cc4)c(O)c3)c2cc1OC.Cl [GW440132]
[1]
  %Inh: 0%
[2]; [21]
  %Inh: 5%
[3]; [21]
  %Inh: 0%
[4]
  %Inh: 0%
[5]
  %Inh: 0%
[6]; [21]
  %Inh: 33%
[7]; [21]
  %Inh: 13%
[8]; [21]
  %Inh: 8%
[9]; [21]
  %Inh: 0%
[10]; [21]
  %Inh: 1%
[11]; [21]
  %Inh: 0%
[12]
  %Inh: 0%
[13]; [21]
  %Inh: 0%
[14]; [21]
  %Inh: 4%
[15]; [21]
  %Inh: 13%
[16]; [21]
  %Inh: 4%
[17]; [21]
  %Inh: 0%
[18]; [21]
  %Inh: 11%
[19]; [21]
  %Inh: 10%
[20]; [21]
  %Inh: 0%

## CC1=C(C(=O)Nc2cc3cn[nH]c3cc2F)C(c2ccc(C(F)(F)F)cc2)CC(=O)N1 (centres unmarked) [GSK429286]
[1]
  %Inh: 0%
[2]; [21]
  %Inh: 19%
[3]; [21]
  %Inh: 17%
[4]
  %Inh: 0%
[5]
  %Inh: 0%
[6]; [21]
  %Inh: 0%
[7]; [21]
  %Inh: 1%
[8]; [21]
  %Inh: 23%
[9]; [21]
  %Inh: 36%
[10]; [21]
  %Inh: 0%
[11]; [21]
  %Inh: 0%
[12]
  %Inh: 0%
[13]; [21]
  %Inh: 0%
[14]; [21]
  %Inh: 13%
[15]; [21]
  %Inh: 6%
[16]; [21]
  %Inh: 0%
[17]; [21]
  %Inh: 0%
[18]; [21]
  %Inh: 13%
[19]; [21]
  %Inh: 0%
[20]; [21]
  %Inh: 0%

## CSc1nn2c(=O)cc(N3CCOCC3)nc2n1Cc1cccc(C(F)(F)F)c1C [GSK2363608]
[1]
  %Inh: 0%
[2]; [22]
  %Inh: 11% and 6%
[3]; [22]
  %Inh: 0% and 11%
[4]
  %Inh: 0%
[5]
  %Inh: 0%
[6]; [22]
  %Inh: 17% and 0%
[7]; [22]
  %Inh: 23% and 17%
[8]; [22]
  %Inh: 0% and 5%
[9]; [22]
  %Inh: 35% and 48%
[10]; [22]
  %Inh: 11% and 0%
[11]; [22]
  %Inh: 9% and 1%
[12]
  %Inh: 0%
[13]; [22]
  %Inh: 90.3% and 0%
[14]; [22]
  %Inh: 13% and 28%
[15]; [22]
  %Inh: 12% and 4%
[16]; [22]
  %Inh: 19% and 0%
[17]; [22]
  %Inh: 17% and 0%
[18]; [22]
  %Inh: 6% and 0%
[19]; [22]
  %Inh: 21% and 0%
[20]; [22]
  %Inh: 0% and 14%

## Cn1cncc1-c1ccc2ncnc(Nc3ccc(OCc4ccccc4)cc3)c2c1 [GW320571]
[1]
  %Inh: 24%
[2]; [21]
  %Inh: 27%
[3]; [21]
  %Inh: 7%
[4]
  %Inh: 8%
[5]
  %Inh: 26%
[6]; [21]
  %Inh: 20%
[7]; [21]
  %Inh: 8%
[8]; [21]
  %Inh: 17%
[9]; [21]
  %Inh: 29%
[10]; [21]
  %Inh: 14%
[11]; [21]
  %Inh: 0%
[12]
  %Inh: 0%
[13]; [21]
  %Inh: 0%
[14]; [21]
  %Inh: 30%
[15]; [21]
  %Inh: 21%
[16]; [21]
  %Inh: 20%
[17]; [21]
  %Inh: 0%
[18]; [21]
  %Inh: 6%
[19]; [21]
  %Inh: 0%
[20]; [21]
  %Inh: 0%

## Cn1ccc2ncnc(Oc3ccc(Nc4nc5ccccc5[nH]4)cc3)c21
[1]
  %Inh: 0%
[2]; [21]
  %Inh: 0%
[3]; [21]
  %Inh: 0%
[4]
  %Inh: 0%
[5]
  %Inh: 20%
[6]; [21]
  %Inh: 0%
[7]; [21]
  %Inh: 0%
[8]; [21]
  %Inh: 0%
[9]; [21]
  %Inh: 18%
[10]; [21]
  %Inh: 8%
[11]; [21]
  %Inh: 5%
[12]
  %Inh: 0%
[13]; [21]
  %Inh: 0%
[14]; [21]
  %Inh: 0%
[15]; [21]
  %Inh: 21%
[16]; [21]
  %Inh: 0%
[17]; [21]
  %Inh: 0%
[18]; [21]
  %Inh: 0%
[19]; [21]
  %Inh: 0%
[20]; [21]
  %Inh: 0%

## Cc1ccccc1-n1cnc2c(N)ncnc21 [SKF-97510]
[1]
  %Inh: 0%
[2]; [21]
  %Inh: 0%
[3]; [21]
  %Inh: 0%
[4]
  %Inh: 0%
[5]
  %Inh: 0%
[6]; [21]
  %Inh: 1%
[7]; [21]
  %Inh: 0%
[8]; [21]
  %Inh: 0%
[9]; [21]
  %Inh: 0%
[10]; [21]
  %Inh: 0%
[11]; [21]
  %Inh: 15%
[12]
  %Inh: 18%
[13]; [21]
  %Inh: 0%
[14]; [21]
  %Inh: 0%
[15]; [21]
  %Inh: 0%
[16]; [21]
  %Inh: 0%
[17]; [21]
  %Inh: 0%
[18]; [21]
  %Inh: 0%
[19]; [21]
  %Inh: 0%
[20]; [21]
  %Inh: 42%

## Fc1cc(Cl)ccc1Nc1ccnc2cc(-c3ccc(CN4CCCCC4)o3)ccc12 [GW560116]
[1]
  %Inh: 0%
[2]; [21]
  %Inh: 11%
[3]; [21]
  %Inh: 0%
[4]
  %Inh: 0%
[5]
  %Inh: 0%
[6]; [21]
  %Inh: 0%
[7]; [21]
  %Inh: 6%
[8]; [21]
  %Inh: 3%
[9]; [21]
  %Inh: 16%
[10]; [21]
  %Inh: 0%
[11]; [21]
  %Inh: 0%
[12]
  %Inh: 15%
[13]; [21]
  %Inh: 0%
[14]; [21]
  %Inh: 0%
[15]; [21]
  %Inh: 0%
[16]; [21]
  %Inh: 27%
[17]; [21]
  %Inh: 5%
[18]; [21]
  %Inh: 11%
[19]; [21]
  %Inh: 31%
[20]; [21]
  %Inh: 0%

Source: PMC5540273 (PLoS ONE, 2017)
